From PubChem BioAssay
Only some compounds are listed: those with a hit (about 5.9% of all), similar ones and a draw of the others.
RORg inh – ROR gamma (mouse) transcription inhibition; Drosophila S2 Gal4-RORgamma UAS-luciferase reporter, 20 h; Potency, µM (titrated, usually from 53.6 µM), for the others: at the highest dose activity change, negative = inhibition, usual class: inhibitors; 310,000 compounds, 5.4% hits; note: potency is the fitted concentration of half-maximal effect; nearly all actives have a fitted effect of over 60% in size
Target sequence (P51450 whole entry, looked up, the tested form may be a part): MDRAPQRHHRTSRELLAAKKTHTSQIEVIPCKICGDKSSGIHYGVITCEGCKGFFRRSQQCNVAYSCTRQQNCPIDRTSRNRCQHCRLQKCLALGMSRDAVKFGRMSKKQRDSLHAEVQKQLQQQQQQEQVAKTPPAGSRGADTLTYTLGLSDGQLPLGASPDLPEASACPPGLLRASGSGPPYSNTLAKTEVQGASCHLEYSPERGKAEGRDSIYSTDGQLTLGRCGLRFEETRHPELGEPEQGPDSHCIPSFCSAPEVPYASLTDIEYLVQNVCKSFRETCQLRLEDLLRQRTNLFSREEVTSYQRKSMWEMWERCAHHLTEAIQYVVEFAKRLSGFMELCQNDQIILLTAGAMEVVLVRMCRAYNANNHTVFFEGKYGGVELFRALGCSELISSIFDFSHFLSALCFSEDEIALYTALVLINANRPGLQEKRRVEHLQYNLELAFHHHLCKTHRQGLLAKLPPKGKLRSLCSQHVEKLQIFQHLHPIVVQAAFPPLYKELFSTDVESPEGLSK
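Schneider cells (Drosophila), stable Gal4 DBD–ROR gamma + UAS-luc; 1 hr cmpd preincubation; Cu2+ induction 700 uM final; 20 hr ambient; luminescence.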
Coupling enz – counter-screen for Giardia aldolase inhibitors: coupling enzyme system | AID 2472 | 290,000 compounds, 0.67% hits | coupling enzyme system counterscreen, AmpLite Red fluorescence | activity change, negative = inhibition, % at 58.2 µM, hits read low; in the data active = activity change below about -30%
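Fluorescence at 525 nm excitation and 598 nm emission measured inhibition of the coupled detection system without aldolase. Compounds (at 57.5 uM final) were preincubated 10 min at room temperature with coupling enzyme reagent before a 20 min substrate/AmpLite Red step.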
GALK inh – inhibitors of human galactokinase | 270,000 compounds, 0.007% hits | P51570 | Potency, µM (doses to about 57.5 µM), inactives show at the highest dose activity change, negative = inhibition, usual class: inhibitors | Purified GALK, Kinase-Glo residual ATP luminescence; note: potency is the fitted concentration of half-maximal effect
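Quantitative HTS: GALK 5 nM, ATP 35 uM, galactose 100 uM, 1 h room temperature, then luciferase-based ATP detection.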
TrxR1 substrate – is turned over as a substrate by rat TrxR1; O89049; purified TrxR1 substrate turnover, NADPH consumption readout; Potency, µM (highest dose often 114 µM), for inactives: at the highest dose activity change, negative = substrate turnover; 390,000 compounds, 0.01% hits; AID 588456; note: potency is the fitted concentration of half-maximal effect; nearly all actives have a fitted effect of over 50% in size
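Rat TrxR1, dispensed at 90 nM, was prereduced with 400 uM NADPH (final) for 5 min at ~22 deg C, then incubated with compound 15 min before 400 uM selenite. A first-read NADPH fluorescence drop versus no-compound background flagged substrates.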
TrxR1 inh – blocks rat thioredoxin reductase 1 | Potency, µM (highest dose often 114 µM), for inactives: at the highest dose activity change, negative = inhibition, actives largely listed as inhibitors | recombinant rTrxR1, NADPH fluorescence consumption, selenite substrate | 390,000 compounds, 1% hits | AID 588453; note: potency is the fitted concentration of half-maximal effect; nearly all actives have a fitted effect of over 65% in size
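Rat TrxR1 (90 nM in the dispensed reagent) was pre-reduced with 400 uM NADPH for 5 min at room temperature, then incubated with compound for 15 min. After 400 uM selenite was added, NADPH fluorescence (Ex 340/Em 450 nm) was followed for 8 min.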
VP16 counter – counter-screen for ROR gamma inhibitors: Gal4-VP16 reporter. AID 2546. Potency, µM (titrated, usually from 53.6 µM), for inactives: top-dose activity, negative = inhibition, most hits filed as inhibitors. 310,000 compounds, 3.5% hits. Drosophila S2 Gal4-VP16 UAS-luciferase, luminescence, 20 h;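 note: Gal4-VP16 expression switched on by copper sulfate through the metallothionein promoter; potency is the fitted concentration of half-maximal effect; nearly all actives have a fitted effect of over 50% in size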
Numbers without * were called inactive; [ ] = another dose, or the depositor's remark. Unless noted, calls come from the whole dose curve; as a rule, active = well fitted curve in the direction sought with a large enough effect; inconclusive = small, poorly fitted or top-dose-only effect, or another doubt; inactive = no such curve, though single readings can be large; an effect the other way counts as inactive or inconclusive. % is set by controls: 0 for no effect and ±100 for the full control effect.

Screening O=C(c1ccc(F)cc1)c1ccc(N2CCCC2)cc1 returned RORg inh 29%, Coupling enz -1, GALK inh -2%, TrxR1 substrate 0%, TrxR1 inh -7% and VP16 counter 4%.
Screening CCOC(=O)c1nnc(-c2ccccc2)nc1Sc1c(Cl)cccc1Cl returned RORg inh -28%, Coupling enz -5, GALK inh -3%, TrxR1 substrate -6%[57.1 µM], TrxR1 inh 0%[57.1 µM] and VP16 counter 18µM*.
For C=CCNc1cc(=O)n(Cc2ccccc2)c(=O)[nH]1 the results were TrxR1 substrate 3%[57.1 µM] and TrxR1 inh -19%.
CCOC(=O)/C=c1\s/c(=C\c2ccc3cc(OC)ccc3c2)c(=O)n1CC(=O)NCC1CCCO1 (stereo unspecified) was read as RORg inh 0%, Coupling enz 1, GALK inh 1%, TrxR1 substrate 11%[57.1 µM], TrxR1 inh 14%[57.1 µM] and VP16 counter -15%.
`CCOC(=O)c1c(NC(=O)CSc2nc3ccccc3[nH]2)sc2c1CC(C)(C)NC2(C)C` gave TrxR1 substrate -11% and TrxR1 inh -8%.
For Cc1cccnc1CN1CCN(Cc2nc(C(c3ccccc3)c3ccccc3)no2)CC1 the results were RORg inh 11µM*, Coupling enz 1, GALK inh -1%, TrxR1 substrate 6%, TrxR1 inh 7% and VP16 counter -25%.
O=C(COC(=O)/C=C/c1cccc(F)c1)Nc1ccc2[nH]c(=O)[nH]c2c1 was read as TrxR1 substrate 4% and TrxR1 inh 11%.
COc1ccccc1-c1cn[nH]c1-c1ccc(OCc2ccccc2F)cc1O was read as RORg inh 8.9µM*, Coupling enz -7, GALK inh 0%, TrxR1 substrate -1%, TrxR1 inh 19% and VP16 counter inconclusive.
O=C(Cn1nc2ccccc2n1)N/N=C/c1cc(Cl)cc([N+](=O)[O-])c1O was read as RORg inh 1.8µM*, Coupling enz 8, GALK inh 7%, TrxR1 substrate -7%[57.1 µM], TrxR1 inh -2%[57.1 µM] and VP16 counter 14µM*.
`COc1cccc(C(=O)N2c3nc(-c4ccco4)nn3C3(CCCCC3)[C@@H]3CCCC[C@@H]32)c1` gave TrxR1 substrate 6% and TrxR1 inh 8.9µM*.
For CC1CN(C(=S)Nc2ccccc2)C(C)CN1C=O (stereo unspecified) the results were TrxR1 substrate -1%[2.29 µM] and TrxR1 inh 6%[57.1 µM].
For CCOc1ccc(-c2cc(C(=O)N/N=C(\C)c3cccnc3)c3ccccc3n2)cc1 the results were RORg inh 21%, GALK inh -2%, TrxR1 substrate 21%, TrxR1 inh 36% and VP16 counter 2%.
`COCCCNC(=S)N1CCC(C(=O)c2ccc3c(c2)OCCO3)CC1` gave RORg inh -1%, Coupling enz 1, GALK inh 5%, TrxR1 substrate -11%, TrxR1 inh -15% and VP16 counter 28%.
O=C(Nc1nc(-c2ccccc2)cs1)c1ccccc1NS(=O)(=O)c1ccc(F)cc1 was read as RORg inh inconclusive, Coupling enz 9, GALK inh -20%, TrxR1 substrate 32%, TrxR1 inh -14% and VP16 counter 5.6µM*.
CC(C)(C)c1ccc(C(=O)c2c[nH]c(C(=O)NCc3cccs3)c2)cc1 was read as RORg inh inconclusive, Coupling enz 2, GALK inh -1%, TrxR1 substrate 5%[57.1 µM], TrxR1 inh 30%[57.1 µM] and VP16 counter inconclusive.
CCn1c(CSCc2ccc(C)cc2)n[nH]c1=S was read as RORg inh 5.6µM*, Coupling enz 3, GALK inh 1%, TrxR1 substrate 6%, TrxR1 inh 0% and VP16 counter 3.5µM*.
CC(=O)c1ccc(NC(=S)NC(C)CCc2ccccc2)cc1 (stereo unspecified) was read as RORg inh 7.9µM*, Coupling enz 0, GALK inh 4%, TrxR1 substrate -10%, TrxR1 inh -14% and VP16 counter 20µM*.
For Cc1cc(O)ccc1N/C=C1\CCCC1=O the results were RORg inh -30%, Coupling enz -44*, GALK inh 3%, TrxR1 substrate -10%, TrxR1 inh inconclusive and VP16 counter inconclusive.
Cc1cc(C)c(C)c(OCCCn2ccnc2)c1 was read as RORg inh 16µM*, Coupling enz 1, GALK inh 1%, TrxR1 substrate -5%, TrxR1 inh -9% and VP16 counter -10%.
`COc1cc(CNc2ccc3[nH]c(=O)[nH]c3c2)cc(Cl)c1OCC(=O)NC(C)(C)C` gave RORg inh -32%, Coupling enz -44*, GALK inh -1%, TrxR1 substrate 4%, TrxR1 inh -22% and VP16 counter -1%.
`Cc1cc(C(=O)Nc2nc3c(s2)CCCC3)cs1` gave RORg inh inconclusive, Coupling enz -9, GALK inh 0%, TrxR1 substrate 9%[57.1 µM], TrxR1 inh 7% and VP16 counter 6.3µM*.
Screening Cc1cnc(NC(=O)c2cc3c(C)nn(-c4ccccc4)c3s2)s1 returned RORg inh 0.89µM*, Coupling enz 0, GALK inh 0%, TrxR1 substrate 43%, TrxR1 inh 21% and VP16 counter 1.1µM*.
C#CCOCCOCCOCCNc1nc(N2CCN(C(=O)[C@H](Cc3cc4ccccc4[nH]3)n3cc(C(N)CC(C)C)nn3)CC2)nc(N2CCN(C(=O)[C@H](CCC(=O)O)n3cc(C(N)[C@H](C)CC)nn3)CC2)n1 (stereo partly specified) was read as RORg inh 13%, Coupling enz 4, GALK inh 1%, TrxR1 substrate 4%, TrxR1 inh inconclusive and VP16 counter 2%.
`O=C1C=CC(=Nc2ccc(F)cc2)O1` gave TrxR1 substrate 1% and TrxR1 inh 7.1µM*.
Screening N#Cc1c(-c2ccc(Cl)cc2)ccn2nc(C3CCCCC3)nc12 returned RORg inh 39%, Coupling enz 0, GALK inh -2%, TrxR1 substrate 15%, TrxR1 inh 9% and VP16 counter inconclusive.
Screening O=[N+]([O-])c1c(NCCCO)cc(Sc2nc3ccccc3s2)c2nonc12 returned RORg inh 16%, Coupling enz 0, GALK inh 8%, TrxR1 substrate -1%, TrxR1 inh 0.63µM* and VP16 counter 1%.
CCN(CC)c1ccc2nc3c(=O)n(C)c(=O)n(C)c3nc2c1 was read as TrxR1 substrate 6% and TrxR1 inh 6%.
`CC(C)(C)c1ccc(S(=O)(=O)/C=C\C#N)cc1` gave RORg inh 0.63µM*, Coupling enz 0 and VP16 counter 0.79µM*.
`Cc1cc(OCc2cc(C(=O)N3CCN(C)C(=O)[C@@H]3C)no2)cc(C)c1Cl` gave RORg inh -34%, GALK inh -3%, TrxR1 substrate -3%, TrxR1 inh -2% and VP16 counter 14µM*.
